Screen size: about 5,500 compounds; about 2,000 (36%) were called active. Roughly 18% stayed inconclusive and do not appear here. No stated cut-off is given here; in the data, active means normalized growth mostly below about 0.91 (no sharp cut-off); inconclusive means no clear call, values can overlap the other calls; inactive means mostly above about 0.92. Some of the results follow.
Assay: chemical genetic growth profiling, strain panel (AID 1159580);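 further: tested at 20 µM; growth read once vehicle control cultures reached saturation at 30 °C; 1 = growth at the plate median or of vehicle wells; lower values mean less growth of the strain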
Conditions: growth OD
[1] = S. cerevisiae deletion strains, locus YAL013W, strain DEP1, active compounds read low
[2] = S. cerevisiae deletion strains, locus YDR150W, strain NUM1, active compounds read low
[3] = S. cerevisiae deletion strains, locus YGR078C, strain PAC10, active compounds read low
[4] = S. cerevisiae deletion strains, locus YJR075W, strain HOC1, active compounds read low
[5] = S. cerevisiae deletion strains, locus YMR263W, strain SAP30, active compounds read low
[6] = S. cerevisiae deletion strains, locus YNL322C, strain KRE1, active compounds read low
[7] = S. cerevisiae deletion strains, locus YPL055C, strain LGE1, active compounds read low

Measured: normalized growth

CCC(=O)c1c(C)c(C)c(C)c(C)c1C
inactive: [1] 0.985 | S. cerevisiae deletion strains, locus YBR229C, strain ROT2, active compounds read low 0.992 | S. cerevisiae deletion strains, locus YCL061C, strain MRC1, active compounds read low 0.988 | S. cerevisiae deletion strains, locus YDL101C, strain DUN1, active compounds read low 0.99 | S. cerevisiae deletion strains, locus YDL134C, strain PPH21, active compounds read low 0.984 | [2] 1.01 | S. cerevisiae deletion strains, locus YEL061C, strain CIN8, active compounds read low 0.975 | [3] 1 | S. cerevisiae deletion strains, locus YHR030C, strain SLT2, active compounds read low 0.95 | S. cerevisiae deletion strains, locus YHR087W, strain rtc3, active compounds read low 0.959 | S. cerevisiae deletion strains, locus YJL187C, strain SWE1, active compounds read low 0.995 | S. cerevisiae deletion strains, locus YJR043C, strain POL32, active compounds read low 0.983 | [4] 0.948 | S. cerevisiae deletion strains, locus YKL190W, strain CNB1, active compounds read low 0.983 | S. cerevisiae deletion strains, locus YLR039C, strain RIC1, active compounds read low 1.1 | S. cerevisiae deletion strains, locus YLR058C, strain SHM2 (second series), active compounds read low 0.967 | S. cerevisiae deletion strains, locus YLR085C, strain ARP6, active compounds read low 1.01 | S. cerevisiae deletion strains, locus YLR262C, strain YPT6, active compounds read low 1.06 | S. cerevisiae deletion strains, locus YML094W, strain GIM5, active compounds read low 0.977 | S. cerevisiae deletion strains, locus YMR219W, strain ESC1, active compounds read low 0.986 | [5] 0.977 | S. cerevisiae deletion strains, locus YNL153C, strain GIM3, active compounds read low 0.982 | S. cerevisiae deletion strains, locus YNL298W, strain CLA4 (second series), active compounds read low 0.966 | [6] 0.997 | S. cerevisiae deletion strains, locus YNR030W, strain Alg12, active compounds read low 0.954 | S. cerevisiae deletion strains, locus YOL006C, strain TOP1, active compounds read low 1.01 | [7] 0.971 | S. cerevisiae deletion strains, locus YPL241C, strain CIN2, active compounds read low 0.986 | S. cerevisiae deletion strains, locus YPR135W, strain CTF4, active compounds read low 0.976 | S. cerevisiae strains, strain wild type, active compounds read low 0.988

CNC(=O)[C@H]1O[C@@H](n2cnc3c(NCc4ccc(I)cc4)nc(Cl)nc32)[C@H](O)[C@@H]1O
inactive: [1] 0.986 | S. cerevisiae deletion strains, locus YAL040C, strain CLN3, active compounds read low 0.939 | S. cerevisiae deletion strains, locus YCL061C, strain MRC1 (second series), active compounds read low 0.996 | [2] 1 | S. cerevisiae deletion strains, locus YDR363W, strain ESC2, active compounds read low 0.944 | S. cerevisiae deletion strains, locus YER002W, strain NOP16, active compounds read low 0.97 | [3] 0.99 | [4] 0.999 | [5] 0.995 | S. cerevisiae deletion strains, locus YMR307W, strain GAS1, active compounds read low 1 | S. cerevisiae deletion strains, locus YNL128W, strain TEP1, active compounds read low 0.981 | S. cerevisiae deletion strains, locus YNL175C, strain NOP13, active compounds read low 0.962 | S. cerevisiae deletion strains, locus YNL197C, strain WHI3, active compounds read low 0.98 | S. cerevisiae deletion strains, locus YNL224C, strain SQS1, active compounds read low 0.997 | [6] 0.972 | S. cerevisiae deletion strains, locus YOR083W, strain WHI5 (second series), active compounds read low 0.918 | [7] 0.937

Reference: PubChem BioAssay AID1159580 (chemical genetic matrix, 2015)
